# Source: PubChem BioAssay (National Center for Advancing Translational Sciences (NCATS))
# Shown are actives, neighbours in structure and some others; about 1.1% of the full set was active somewhere.
# ASM inhibitor – Inhibitors of Secretory Acid Sphingomyelinase (S-ASM): qHTS. placental ASM, HMU-PC fluorogenic substrate, 60 min. Potency, µM (top dose mostly 57.5 µM), for the others: at the top dose activity change, negative = inhibition, most hits filed as inhibitors. 340,000 compounds, 0.006% hits. AID 504937, 2011; further: potency means the concentration at half of the fitted maximal effect
#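 Human placenta-derived ASM enzyme was preincubated with compound for 10 minutes at room temperature, then given fluorogenic substrate HMU-PC0 (9 uM final) for 60 minutes at 37 °C; a pH 10 stop preceded fluorescence reading at Ex 386/Em 447 nm.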
# gsp antagonist – qHTS for Antagonists of gsp, the Etiologic Mutation Responsible for Fibrous Dysplasia/McCune-Albright Syndrome: qHTS; gsp-mutant cells, cAMP HTRF, 30 min; Potency, µM (doses to about 76.9 µM), for inactives: at the highest dose activity change, negative = inhibition, usual class: inhibitors; AID 624288, 2012; 340,000 compounds, 0.4% hits; calls by dose curve; cell line not stated here;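 further: intracellular cAMP measured with PDE inhibitor Ro 20-1724 present during compound exposure; potency means the concentration at half of the fitted maximal effect; on the % scale 0 is the no-effect control and ±100 the full control effect; nearly all actives have a fitted effect of over 65% in size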
#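 HTRF cAMP measurement after 30 min RT detection following 30 min, 37C compound treatment alongside […] (added as 300 uM solution) in G418-selected cells seeded at 2000/well and grown 16–24 h.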
# gsp agonist – qHTS for Agonist of gsp, the Etiologic Mutation Responsible for Fibrous Dysplasia/McCune-Albright Syndrome: qHTS; gsp mutant cells, cAMP HTRF, 30 min; Potency, µM (top dose mostly 76.9 µM), for the others: at the top dose activation (cAMP increase), hits mostly activators; 340,000 compounds, 0.13% hits; AID 624287, 2012; active means well fitted activation curve with a large enough effect; inconclusive means small, poorly fitted or top-dose-only effect, or another doubt; inactive means no such curve, though single readings can be large or run the other way; cell line not stated here;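 further: phosphodiesterase inhibitor Ro 20-1724 added with compounds to block cAMP breakdown; potency means the concentration at half of the fitted maximal effect; nearly all actives have a fitted effect of over 60% in size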
#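 Cells in DMEM/10% FBS with G418 were pretreated with compounds in DMSO plus […] (300 uM stock) for 30 min at 37C. cAMP was measured by HTRF (cAMP-d2 plus anti-cAMP antibody-K) after 30 min at room temperature.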
# Integrin act MD – qHTS for Activators of Integrin-Mediated Alleviation for Muscular Dystrophy. alpha7betagal myoblasts, beta-gal FDG fluorescence, 48 h. Potency, µM (doses to about 38.3 µM), without a hit: at the highest dose activation, most hits filed as activators. 350,000 compounds, 0.064% hits. AID 624291, 2012;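 further: potency means the concentration at half of the fitted maximal effect; 100% = response of the positive control SU9516; nearly all actives have a fitted effect of over 60% in size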
#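 alpha7betagal+/- myoblasts (passage 13, 250/well) treated 48 h at 37C with compounds at 1:260 dilution of DMSO stock. Lysed, then beta-galactosidase activity read as FDG fluorescence (ex 480/em 540) after 30 min, with pre-read for autofluorescence.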
# RXFP1 antagonist – qHTS Assay for Antagonists of the Relaxin Receptor RXFP1. Relaxin receptor 1 (Homo sapiens), Q9HBX9. HEK293-RXFP1, relaxin-stimulated cAMP HTRF, 30 min; hits give low values. activity change, negative = inhibition, % at 57.5 µM. 350,000 compounds, 0.59% hits;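 active means activity change of -60% or lower, but not beyond a set lower limit; inconclusive means change between -60% and -40%, or beyond the set limit; inactive means change above -40%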; further: on the % scale 0 is the no-effect control and ±100 the full control effect
# Target sequence (Q9HBX9 whole entry, looked up): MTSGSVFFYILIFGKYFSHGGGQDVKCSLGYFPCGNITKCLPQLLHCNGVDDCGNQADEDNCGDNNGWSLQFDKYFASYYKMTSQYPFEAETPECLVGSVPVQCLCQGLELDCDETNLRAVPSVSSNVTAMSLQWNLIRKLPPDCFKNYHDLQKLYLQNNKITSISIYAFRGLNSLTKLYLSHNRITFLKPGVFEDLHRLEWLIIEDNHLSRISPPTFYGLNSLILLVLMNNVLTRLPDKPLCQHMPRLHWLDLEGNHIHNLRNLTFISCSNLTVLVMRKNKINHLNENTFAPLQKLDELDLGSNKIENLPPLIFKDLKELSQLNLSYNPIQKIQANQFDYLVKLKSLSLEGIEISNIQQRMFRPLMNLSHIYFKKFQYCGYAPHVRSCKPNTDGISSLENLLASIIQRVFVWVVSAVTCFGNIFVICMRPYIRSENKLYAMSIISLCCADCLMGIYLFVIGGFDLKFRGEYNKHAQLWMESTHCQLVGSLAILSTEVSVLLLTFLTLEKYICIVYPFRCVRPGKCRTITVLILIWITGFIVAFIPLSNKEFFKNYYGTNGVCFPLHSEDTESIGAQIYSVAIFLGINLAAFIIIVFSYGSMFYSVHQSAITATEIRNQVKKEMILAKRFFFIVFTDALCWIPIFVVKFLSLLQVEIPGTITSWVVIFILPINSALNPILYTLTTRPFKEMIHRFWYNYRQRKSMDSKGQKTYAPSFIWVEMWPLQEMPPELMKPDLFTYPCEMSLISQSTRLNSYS
# RXFP1 agonist – qHTS Assay for Agonists of the Relaxin Receptor RXFP1; Relaxin receptor 1 (Homo sapiens), Q9HBX9; HEK293T-RXFP1 cAMP TR-FRET, 30 min; response scale: percent of porcine relaxin response, buffer zero; Potency, µM (titrated, usually from 57.5 µM), for inactives: top-dose activation, actives largely listed as activators; 370,000 compounds, 0.3% hits; AID 2676, 2010; further: potency means the concentration at half of the fitted maximal effect; on the % scale 0 is the no-effect control and ±100 the full control effect; nearly all actives have a fitted effect of over 60% in size
#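 Agonist response is measured as cAMP accumulation in an RXFP1-transfected HEK293T line under PDE4 inhibition. Values are scaled between buffer-only and 29 nM porcine relaxin, and EC50s come from standard Hill equation fits.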
# * marks the source's active call; other numbers are inactive results; ? = inconclusive; · = not tested or not shown; [ ] = another dose, or the depositor's remark. Unless noted, the call rests on the fitted dose curve; in most records, active means well fitted curve in the direction sought with a large enough effect; inconclusive means small, poorly fitted or top-dose-only effect, or another doubt; inactive means no such curve, though single readings can be large; an effect the other way counts as inactive or inconclusive.
SMILES,ASM inhibitor,gsp antagonist,gsp agonist,Integrin act MD,RXFP1 antagonist,RXFP1 agonist
Cc1noc(C)c1CSc1nc2ccccc2nc1NS(=O)(=O)c1ccc(Cl)cc1,50.7%,31.6µM*,18.9%,23.3%,-1.7,0.4%
O=C(NCCc1ccc(Cl)cc1)c1nnc(Cc2ccc(Cl)cc2Cl)o1,·,·,·,·,-3.3,6.7%
COCCn1c(=N)c(S(=O)(=O)c2ccc(Br)cc2)cc2c(=O)n3ccccc3nc21,-5.0%,10.9%,16.7%,4.47µM*,-4.0,-1.9%
O=C(/C=C/c1ccc(Cl)cc1Cl)NCCSCc1ccccc1,-1.1%,7.5%,1.3%,21.0%,-22.2,0.8%
CC1(C)C(=O)N(c2ccccc2)C(=O)c2ccccc21,1.5%,2.1%,?,-6.5%,-9.8,·
CC1(C(=O)OCC(=O)Nc2nc(-c3ccc(F)c(F)c3)cs2)CC1(Cl)Cl (centres undefined),-4.9%,50.1µM*,-31.3%,0.0%,?,-3.4%
CCCCCCn1c(/C=C/c2ccccc2)nc2ccccc21,·,·,·,·,-35.2,7.9%
C/C=C1\[C@H]2C=C(C)C[C@]1(N)c1ccc(=O)[nH]c1C2,·,·,·,·,-11.2,·
Cc1ccc(CNc2ccc3cc(S(=O)(=O)N4CCCCC4)ccc3n2)cc1,·,·,·,·,-1.0,3.6%
COc1ccc(-n2nnnc2CNC(=O)c2c(-c3ccccc3Cl)noc2C)cc1,·,·,-59.0%,21.5%,3.0,·
Cc1ccc(NC(=O)NCc2nc3ccccc3n2C)cc1,4.2%,5.4%,-40.7%,4.47µM*,-9.6,-7.4%
CCOC(=O)c1cccc(NS(=O)(=O)c2ccc(-c3cnc(C4CC4)o3)cc2)c1,·,·,·,·,·,0.8%
COCCNC(=O)CN1C(=O)/C(=C/c2ccccc2)Oc2ccc(C(C)(C)C)cc21,425.4%,28.2µM*,13.5%,5.5%,-15.6,5.5%
COc1ccc(Nc2cc(C(=O)NCCCN3CCN(c4ccccc4F)CC3)c3ccccc3n2)c(OC)c1,·,·,·,·,-39.1,-1.1%
CC(=O)c1c(C)[nH]c(C(=O)COC(=O)CCSc2ccccc2)c1C,-11.2%,-22.0%,-19.8%,23.4%,-63.9*,0.4%
O=C(CCc1nc2ccccc2c(=O)[nH]1)N1CCN(C/C=C/c2ccccc2)CC1,-0.6%,22.4µM*,3.3%,0.0%,-18.3,3.2%
COc1cc(/C=N/NC(=O)c2nnn(-c3nonc3N)c2C(C)C)ccc1OCc1ccccc1,-26.3%,25.1µM*,-6.6%,-49.2%,8.9,-2.3%
CN(CC(=O)Nc1ccccc1C(F)(F)F)C(=O)c1ccccc1Sc1ccccc1C#N,-0.6%,-4.4%,-17.4%,-52.3%,7.7,-0.3%
O=C(NN1C(=O)c2ccccc2NC1c1ccc([N+](=O)[O-])o1)c1ccc([N+](=O)[O-])cc1 (centres undefined),-1.3%,28.6%,1.78µM*,-58.0%,22.6,2.82µM*
C=CCn1c(SCc2ccccc2C#N)nnc1-c1cc(Br)ccc1O,-2.3%,35.5µM*,-1.5%,-14.3%[7.66 µM],-10.7,-0.4%
O=C(Nc1ccc(Nc2ccccc2)cc1)c1ccco1,0.2%,-13.5%,14.5%,13.1%,-80.5*,-1.8%
CC(=O)Nc1ccc(C(=O)NC2CCSc3ccccc32)cc1 (centres undefined),1.0%,7.6%,15.9%,-7.1%,5.9,0.5%
Cc1ccc(C(=O)c2cc(O)c(O)c([N+](=O)[O-])c2)cc1,·,·,·,·,-39.3,·
CCc1c(C(=O)O)[nH]c2ccc(Br)cc12,-1.9%,10.5%,3.98µM*,17.2%,21.3,?
COCCN1C(=O)Cc2c1nc(N)c1c(N)nc(N3CCN(c4ccc(F)cc4)CC3)c(C#N)c21,73.9%,-24.2%,3.7%,-15.7%,-3.5,2.9%
SMILES,ASM inhibitor,gsp antagonist,gsp agonist,Integrin act MD,RXFP1 antagonist,RXFP1 agonist
Cc1cc(C)cc(-n2ccnc2SCC(=O)Nc2ccc(C)cc2C)c1,·,·,·,·,·,1.4%
COc1cccc(N2CCN(C(=O)CCCCCn3c(=S)[nH]c4cc5c(cc4c3=O)OCO5)CC2)c1,-1.4%,-6.5%,-13.8%,-33.3%,?,?
COc1ccc(C(C)C)cc1S(=O)(=O)NCCCn1ccnc1,-0.8%,7.0%,-75.1%,3.4%,-63.3*,-1.1%
Cc1c(/C=N/Nc2ccc(F)cc2)c(O)n(C)c(=O)c1C#N,-3.7%,-8.3%,20.8%,7.08µM*,-1.1,15.8%
Cc1ccc(-c2csc(N/N=C/c3ccco3)n2)cc1,17.1%,-9.5%,5.0%,-16.7%,-37.1,-0.8%
CCOc1ccc(/C=N/NC(=O)c2ccccc2O)cc1CN1CC2CC(C1)c1cccc(=O)n1C2 (centres undefined),0.6%,35.5µM*,·,·,·,-0.2%
Cc1c(C(=O)NN2CCCCC2)nn(-c2ccc(Cl)cc2Cl)c1-c1ccc(Cl)cc1,·,·,·,·,-70.6*,·
CO/N=C(/C(=O)N[C@@H]1C(=O)N2C(C(=O)[O-])=C(C[n+]3ccn4ncccc43)CS[C@H]12)c1nsc(N)n1,·,·,·,·,15.8,·
CC(=O)NC12CC3CC(C1)CC(C(=O)NCc1ccc(C)cc1)(C3)C2,6.4%,6.9%,-3.6%,?,-68.2*,-1.1%
Cc1nc2ncnn2c(N2CCCC(C(=O)Nc3ccc4c(c3)CCC4)C2)c1C (centres undefined),0.1%,39.8µM*,?,16.5%[7.66 µM],-4.0,-1.7%
O=C(CNC(=O)c1cccc(F)c1)N/N=C/c1cc(Br)ccc1OCc1ccccc1,-17.0%,-7.6%,18.5%,10µM*,-3.9,-0.8%
Cc1cc(F)ccc1NC(=O)CCS(=O)(=O)c1cc2c(cc1C)NC(=O)CO2,·,·,·,·,·,0.2%
CCn1c(C)cc(/C=C2/SC(=S)NC2=O)c1C,2.3%,5.4%,-20.8%,-0.5%,10.5,-2.1%
O=C(O)CCC(=O)N1N=C(c2ccccc2)CC1c1ccc(Br)cc1 (centres undefined),0.4%,39.8µM*,5.8%[15.4 µM],3.7%,-2.1,-0.8%
CCCn1c(N)c(C(=O)COC(=O)c2c(C)noc2C)c(=O)n(C)c1=O,-1.2%,7.9%,5.01µM*,-8.9%,14.2,?
Cc1ccc(CN(Cc2ccco2)C(=O)COc2cc(C)c(Cl)c(C)c2)cc1,·,·,·,·,·,-0.4%
O=C(CNC(=O)c1ccccc1)OCc1cc(=O)n2cc(Br)ccc2n1,-2.5%,7.5%,5.62µM*,7.7%,9.4,?
O=C1/C(=C/c2ccccn2)SC(=S)N1c1ccc(O)cc1,-2.4%,-7.6%,-41.7%,-9.1%,-2.3,7.9%
Cn1cc(/C=C2\SC(=O)N(c3ccc(O)cc3)C2=O)c2ccccc21,-7.0%,31.6µM*,0.1%,-26.0%,-14.0,-2.0%
Cc1cc(/C=C2\SC(=S)NC2=O)c(C)n1-c1cccc(O)c1,-14.1%,-23.5%,-1.7%,?,-15.1,1.4%
